The panel holds about 83,000 compounds, 20% with a hit somewhere; the sample as a whole holds those more often.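 Activity criterion: percent growth below 10, measured after cells in 96-well plates were exposed to a single compound concentration for 48 hours.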 The source made the active and inactive calls.
Assays:
Assay in all cases: NCI-60 one-dose screen, 48 h (100 = growth as untreated, 0 = no growth, -100 = all killed)
Conditions in all cases: 10 µM unless noted
HCT-15 colon = tested on: HCT-15 colon
HT29 colon = tested on: HT29 colon
SNB-75 CNS = tested on: SNB-75 CNS
SNB-19 CNS = tested on: SNB-19 CNS
U251 CNS = tested on: U251 CNS
PC-3 prostate = tested on: PC-3 prostate
SK-MEL-5 melanoma = tested on: SK-MEL-5 melanoma
UACC-62 melanoma = tested on: UACC-62 melanoma
LOX IMVI melanoma = tested on: LOX IMVI melanoma
SK-MEL-28 melanoma = tested on: SK-MEL-28 melanoma

Measured: growth

CC(=O)OC[C@]1(C)C=C2C(=O)[C@](C)(O)C3(CC3)C(C)=C2[C@H]1OC(=O)N(C)CCN(C)C(=O)OC(C)(C)C
active: HCT-15 colon 3.65% | HT29 colon 0.176% | SNB-75 CNS -15.1% | SNB-19 CNS 8.79% | U251 CNS 4.09% | PC-3 prostate -21.4% | SK-MEL-5 melanoma -74.4% | UACC-62 melanoma -52% | LOX IMVI melanoma -6.97% | SK-MEL-28 melanoma -4.04%

CCCCCCCCOC(=O)CCN1CC1
inactive: HCT-15 colon 101% | HT29 colon 111% | SNB-75 CNS 110% | SNB-19 CNS 112% | U251 CNS 95.6% | PC-3 prostate 104% | SK-MEL-5 melanoma 105% | UACC-62 melanoma 109% | LOX IMVI melanoma 96.9% | SK-MEL-28 melanoma 113%

Cc1cc(N(CCCl)CCCl)ccc1C=Nc1ccccc1-c1ccccc1
inactive: HCT-15 colon 79.4% | HT29 colon 89.3% | SNB-75 CNS 66.1% | SNB-19 CNS 77.9% | U251 CNS 63.3% | PC-3 prostate 85.5% | SK-MEL-5 melanoma 85.7% | LOX IMVI melanoma 66.3% | SK-MEL-28 melanoma 95.2%
active: UACC-62 melanoma 6.46%

[Cl][Hg][n]1c(-c2ccco2)nc2ccccc21
inactive: HCT-15 colon 92% | HT29 colon 104% | SNB-75 CNS 91.7% | SNB-19 CNS 93.1% | U251 CNS 91.5% | PC-3 prostate 98.5% | SK-MEL-5 melanoma 97% | UACC-62 melanoma 95.8% | LOX IMVI melanoma 15.4% | SK-MEL-28 melanoma 108%

Brc1ccc2c(c1)c(-c1nc(-c3c[nH]c4ncccc34)cs1)cn2CCN1CCCCC1
inactive: HCT-15 colon 20.8% | HT29 colon 27.4% | SNB-75 CNS 67.7% | SNB-19 CNS 90% | U251 CNS 42% | PC-3 prostate 51.4% | SK-MEL-5 melanoma 68.2% | UACC-62 melanoma 78.2% | LOX IMVI melanoma 65.4% | SK-MEL-28 melanoma 106%

CC(C)(N)Cc1ccccc1
inactive: HCT-15 colon 105% | HT29 colon 97.2% | SNB-75 CNS 103% | SNB-19 CNS 108% | U251 CNS 105% | PC-3 prostate 88.9% | SK-MEL-5 melanoma 116% | UACC-62 melanoma 107% | LOX IMVI melanoma 103% | SK-MEL-28 melanoma 116%

CCOC(=O)c1c(C)n(Cc2ccccc2)c2cc(CN(C)C)c(O)cc12
inactive: HCT-15 colon 63.4% | HT29 colon 37% | SNB-75 CNS 50.5% | SNB-19 CNS 72.2% | U251 CNS 67.8% | PC-3 prostate 57.4% | SK-MEL-5 melanoma 82.5% | UACC-62 melanoma 58.4% | LOX IMVI melanoma 28.8% | SK-MEL-28 melanoma 80.2%

O=C1C2C(C(=O)[N]1[Hg][c]1ccccc1)C1(Cl)C(Cl)=C(Cl)C2(Cl)C1(Cl)Cl (stereo not given)
inactive: SNB-19 CNS 25.9%
active: HCT-15 colon -89.1% | HT29 colon -45% | SNB-75 CNS -64.1% | U251 CNS -65.9% | PC-3 prostate -57.4% | SK-MEL-5 melanoma -16.6% | UACC-62 melanoma -3.49% | LOX IMVI melanoma -82.8% | SK-MEL-28 melanoma -88.9%

COc1cc(/C=C/[N+](=O)[O-])cc(OC)c1
inactive: SNB-75 CNS 25.1% | SNB-19 CNS 24.6%
active: HCT-15 colon -44.5% | HT29 colon -25.6% | U251 CNS -50.9% | PC-3 prostate -25.4% | SK-MEL-5 melanoma 8.23% | UACC-62 melanoma 2.61% | LOX IMVI melanoma -93.9% | SK-MEL-28 melanoma -16.9%

COc1cc(C=Nc2cccc(Br)c2)ccc1N(CCCl)CCCl
inactive: HCT-15 colon 82.4% | HT29 colon 63.4% | SNB-75 CNS 69.1% | SNB-19 CNS 91.9% | U251 CNS 73% | PC-3 prostate 68.4% | SK-MEL-5 melanoma 86% | UACC-62 melanoma 76.1% | LOX IMVI melanoma 68.7% | SK-MEL-28 melanoma 116%

Clc1ccc(CO/N=C(\Cn2ccnc2)c2ccc(Cl)cc2Cl)c(Cl)c1
active: HCT-15 colon 6.36% | HT29 colon -19.4% | U251 CNS -21.2% | PC-3 prostate 4.16% | SK-MEL-5 melanoma -93.5% | UACC-62 melanoma 1.19% | LOX IMVI melanoma -47.4%
inactive: SNB-75 CNS 30.4% | SNB-19 CNS 17.7% | SK-MEL-28 melanoma 28%

COc1cc2c(cc1OCc1ccccc1)C(CC(C)C)=[N+](C)CC2
inactive: HCT-15 colon 99.4% | HT29 colon 63.3% | SNB-75 CNS 64.9% | SNB-19 CNS 69% | U251 CNS 49.1% | PC-3 prostate 62.8% | SK-MEL-5 melanoma 75.9% | UACC-62 melanoma 81.9% | LOX IMVI melanoma 91.1% | SK-MEL-28 melanoma 95.1%

CCOc1ccc(/C=C/[N+](=O)[O-])cc1
inactive: HCT-15 colon 51.1% | SNB-75 CNS 90.6% | SNB-19 CNS 91.2% | U251 CNS 60.1% | PC-3 prostate 77.4% | SK-MEL-5 melanoma 74.4% | UACC-62 melanoma 92.8% | LOX IMVI melanoma 62.9% | SK-MEL-28 melanoma 110%
active: HT29 colon 9.84%

CCCCCCCCCCCCCCCCCCOc1ccccc1COP(=O)(O)OOCC[N+](C)(C)C
active: HT29 colon -11.4% | SNB-75 CNS -4.01% | SNB-19 CNS -13.9% | U251 CNS -58.8% | PC-3 prostate -25.5% | SK-MEL-5 melanoma -72.9% | UACC-62 melanoma -11.5% | LOX IMVI melanoma -88.1%
inactive: HCT-15 colon 41.2% | SK-MEL-28 melanoma 21.4%
